Legend:
Experiment in all cases: DAPPL (digital affinity profiling via proximity ligation, sequencing); 10 mM Tris-HCl pH 7.5, 50 mM NaCl, 1 mM DTT, 4% glycerol, room temperature, 30 min; GST-TFs on glutathione beads, 16-mer random dsDNA library, 0.1% formaldehyde crosslink after washing; high values mean tight binding
[1] = molecular target: T1, FEV (Homo sapiens, UniProt Q99581 1-238); conditions: protein: recombinant; tags: N-terminal GST; dsDNA, one strand shown
T1 sequence: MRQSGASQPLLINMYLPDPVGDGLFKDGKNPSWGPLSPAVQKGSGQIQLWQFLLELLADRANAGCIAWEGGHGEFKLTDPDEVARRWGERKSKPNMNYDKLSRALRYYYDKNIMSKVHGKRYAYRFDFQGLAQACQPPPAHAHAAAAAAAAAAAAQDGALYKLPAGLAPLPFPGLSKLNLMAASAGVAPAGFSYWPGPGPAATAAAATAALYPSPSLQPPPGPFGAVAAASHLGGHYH
How it was run: (§1)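 Human transcription factors fused to GST were expressed in yeast, captured on glutathione beads, given DNA barcodes and pooled with a GST-only negative control. Pools were incubated with 200 nmole of a 16-mer random double-stranded DNA library in Tris/NaCl/DTT/glycerol buffer at room temperature for 30 min. They were then washed, crosslinked with 0.1% formaldehyde, proximity-ligated (BsaI/T4 ligase, 1 h, 37 °C), PCR-amplified and sequenced on an Illumina NextSeq500. Binding signal is each 6-mer's read frequency for a factor divided by its frequency for the GST control.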

[2] = molecular target: ETV5 (Homo sapiens, UniProt P41161 1-510); conditions: protein: recombinant; tags: N-terminal GST; dsDNA, one strand shown
Chain of ETV5 (P41161 whole entry): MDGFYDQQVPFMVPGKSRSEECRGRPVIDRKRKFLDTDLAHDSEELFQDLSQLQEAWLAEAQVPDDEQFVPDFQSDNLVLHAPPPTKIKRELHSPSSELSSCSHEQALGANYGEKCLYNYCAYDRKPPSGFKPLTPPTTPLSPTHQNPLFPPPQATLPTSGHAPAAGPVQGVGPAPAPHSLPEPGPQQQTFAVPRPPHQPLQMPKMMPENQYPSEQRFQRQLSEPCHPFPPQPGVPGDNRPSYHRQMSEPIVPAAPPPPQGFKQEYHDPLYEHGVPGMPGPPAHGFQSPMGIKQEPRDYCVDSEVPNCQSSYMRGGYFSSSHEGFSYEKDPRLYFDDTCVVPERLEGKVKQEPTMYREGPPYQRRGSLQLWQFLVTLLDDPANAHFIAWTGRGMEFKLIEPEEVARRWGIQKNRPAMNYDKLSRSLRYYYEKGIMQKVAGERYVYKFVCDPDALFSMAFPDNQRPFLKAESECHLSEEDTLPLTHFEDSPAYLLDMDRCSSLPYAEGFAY
How it was run: as §1

[3] = molecular target: HSF1 (Homo sapiens, UniProt Q00613 1-529); conditions: protein: recombinant; tags: N-terminal GST; chain copies: 3; dsDNA, one strand shown
Chain of HSF1 (Q00613 whole entry): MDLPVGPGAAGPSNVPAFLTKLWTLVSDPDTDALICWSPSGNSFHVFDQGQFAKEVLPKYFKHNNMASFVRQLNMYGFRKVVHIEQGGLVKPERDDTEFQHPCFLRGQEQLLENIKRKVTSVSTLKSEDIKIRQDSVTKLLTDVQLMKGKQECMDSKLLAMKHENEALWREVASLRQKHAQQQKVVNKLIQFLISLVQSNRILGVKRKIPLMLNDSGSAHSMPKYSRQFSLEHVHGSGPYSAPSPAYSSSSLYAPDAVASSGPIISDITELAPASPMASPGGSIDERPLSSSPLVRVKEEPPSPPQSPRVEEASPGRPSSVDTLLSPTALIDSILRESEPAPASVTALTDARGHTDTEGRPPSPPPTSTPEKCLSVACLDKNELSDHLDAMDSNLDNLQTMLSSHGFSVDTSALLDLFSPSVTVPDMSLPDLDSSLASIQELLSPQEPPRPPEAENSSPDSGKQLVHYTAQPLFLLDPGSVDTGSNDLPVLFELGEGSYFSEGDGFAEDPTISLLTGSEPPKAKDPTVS
How it was run: as §1

[4] = molecular target: T2, SPIC (Homo sapiens, UniProt Q8N5J4 1-248); conditions: protein: recombinant; tags: N-terminal GST; dsDNA, one strand shown
T2 sequence: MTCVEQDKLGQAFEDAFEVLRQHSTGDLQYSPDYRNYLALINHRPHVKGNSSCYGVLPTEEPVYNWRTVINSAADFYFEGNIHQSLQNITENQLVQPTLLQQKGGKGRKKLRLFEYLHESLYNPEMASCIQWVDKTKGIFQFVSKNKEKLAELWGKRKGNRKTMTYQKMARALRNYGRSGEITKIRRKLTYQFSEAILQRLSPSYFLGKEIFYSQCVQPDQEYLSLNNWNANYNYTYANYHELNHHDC
How it was run: as §1

[5] = molecular target: ELF4 (Homo sapiens, UniProt Q99607 1-663); conditions: protein: recombinant; tags: N-terminal GST; dsDNA, one strand shown
Chain of ELF4 (Q99607 whole entry): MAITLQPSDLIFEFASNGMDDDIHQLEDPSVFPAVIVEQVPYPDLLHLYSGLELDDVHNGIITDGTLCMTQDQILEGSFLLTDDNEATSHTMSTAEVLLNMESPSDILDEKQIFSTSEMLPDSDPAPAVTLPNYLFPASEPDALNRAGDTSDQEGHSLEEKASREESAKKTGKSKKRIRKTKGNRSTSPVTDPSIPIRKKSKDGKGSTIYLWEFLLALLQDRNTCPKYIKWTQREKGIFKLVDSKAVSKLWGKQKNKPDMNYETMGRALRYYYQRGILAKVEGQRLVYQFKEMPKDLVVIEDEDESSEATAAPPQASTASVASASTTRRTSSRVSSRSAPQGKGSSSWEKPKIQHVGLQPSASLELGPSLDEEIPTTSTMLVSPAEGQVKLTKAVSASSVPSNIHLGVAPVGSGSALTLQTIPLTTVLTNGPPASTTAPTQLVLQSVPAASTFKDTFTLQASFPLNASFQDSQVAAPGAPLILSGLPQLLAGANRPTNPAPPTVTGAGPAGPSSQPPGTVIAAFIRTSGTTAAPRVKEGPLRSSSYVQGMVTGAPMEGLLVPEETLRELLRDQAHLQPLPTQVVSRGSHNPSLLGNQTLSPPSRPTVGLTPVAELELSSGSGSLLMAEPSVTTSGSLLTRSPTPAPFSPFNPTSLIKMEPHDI
How it was run: as §1

[6] = molecular target: T3, ELK4 (Homo sapiens, UniProt P28324-2 1-405); conditions: protein: recombinant; tags: N-terminal GST; dsDNA, one strand shown
T3 sequence: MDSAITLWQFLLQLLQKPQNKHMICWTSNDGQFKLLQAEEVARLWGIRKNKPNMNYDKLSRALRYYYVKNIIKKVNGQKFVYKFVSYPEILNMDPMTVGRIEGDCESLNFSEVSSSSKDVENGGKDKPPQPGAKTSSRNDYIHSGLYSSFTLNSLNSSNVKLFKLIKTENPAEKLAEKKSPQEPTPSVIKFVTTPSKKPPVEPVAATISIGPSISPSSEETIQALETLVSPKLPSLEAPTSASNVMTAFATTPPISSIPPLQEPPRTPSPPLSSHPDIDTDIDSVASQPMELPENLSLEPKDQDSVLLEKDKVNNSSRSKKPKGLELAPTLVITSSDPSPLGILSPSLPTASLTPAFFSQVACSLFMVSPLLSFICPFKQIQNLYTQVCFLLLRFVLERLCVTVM
How it was run: as §1

[7] = molecular target: T4, ETV2 (Homo sapiens, UniProt O00321 1-342); conditions: protein: recombinant; tags: N-terminal GST; dsDNA, one strand shown
T4 sequence: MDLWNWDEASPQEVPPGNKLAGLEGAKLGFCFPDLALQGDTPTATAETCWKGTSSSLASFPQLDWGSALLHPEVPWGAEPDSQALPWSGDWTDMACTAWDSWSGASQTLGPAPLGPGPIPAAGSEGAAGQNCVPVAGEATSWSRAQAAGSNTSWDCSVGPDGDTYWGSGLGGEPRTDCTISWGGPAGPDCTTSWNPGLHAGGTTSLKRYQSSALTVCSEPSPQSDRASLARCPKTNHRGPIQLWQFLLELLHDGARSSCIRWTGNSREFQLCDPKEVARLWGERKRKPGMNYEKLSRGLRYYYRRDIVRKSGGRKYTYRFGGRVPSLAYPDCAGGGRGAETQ
How it was run: as §1

[8] = molecular target: T5, ELF3 (Homo sapiens, UniProt P78545 1-371); conditions: protein: recombinant; tags: N-terminal GST; dsDNA, one strand shown
T5 sequence: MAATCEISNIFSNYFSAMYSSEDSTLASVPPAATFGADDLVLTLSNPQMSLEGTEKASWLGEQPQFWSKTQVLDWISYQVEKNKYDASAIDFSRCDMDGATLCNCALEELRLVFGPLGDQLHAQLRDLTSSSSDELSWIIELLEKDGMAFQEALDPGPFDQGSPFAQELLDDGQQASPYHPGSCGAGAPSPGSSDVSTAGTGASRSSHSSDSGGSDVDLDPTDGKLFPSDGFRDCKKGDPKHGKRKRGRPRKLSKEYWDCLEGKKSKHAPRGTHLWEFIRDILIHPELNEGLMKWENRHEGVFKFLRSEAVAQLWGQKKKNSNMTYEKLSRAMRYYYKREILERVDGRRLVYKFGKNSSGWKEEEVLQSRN
How it was run: as §1

[9] = molecular target: CRX (Homo sapiens, UniProt O43186 1-299); conditions: protein: recombinant; tags: N-terminal GST; dsDNA, one strand shown
Chain of CRX (O43186 whole entry): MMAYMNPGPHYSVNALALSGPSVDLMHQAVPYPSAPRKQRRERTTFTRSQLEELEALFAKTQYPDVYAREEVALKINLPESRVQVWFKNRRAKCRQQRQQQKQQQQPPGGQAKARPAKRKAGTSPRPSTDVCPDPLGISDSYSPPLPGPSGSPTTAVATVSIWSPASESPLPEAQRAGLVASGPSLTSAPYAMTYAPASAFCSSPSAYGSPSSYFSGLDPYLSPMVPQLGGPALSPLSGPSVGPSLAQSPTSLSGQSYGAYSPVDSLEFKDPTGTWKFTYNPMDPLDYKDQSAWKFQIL
How it was run: as §1

[10] = molecular target: ETV1 (Homo sapiens, UniProt P50549 1-477); conditions: protein: recombinant; tags: N-terminal GST; dsDNA, one strand shown
Chain of ETV1 (P50549 whole entry): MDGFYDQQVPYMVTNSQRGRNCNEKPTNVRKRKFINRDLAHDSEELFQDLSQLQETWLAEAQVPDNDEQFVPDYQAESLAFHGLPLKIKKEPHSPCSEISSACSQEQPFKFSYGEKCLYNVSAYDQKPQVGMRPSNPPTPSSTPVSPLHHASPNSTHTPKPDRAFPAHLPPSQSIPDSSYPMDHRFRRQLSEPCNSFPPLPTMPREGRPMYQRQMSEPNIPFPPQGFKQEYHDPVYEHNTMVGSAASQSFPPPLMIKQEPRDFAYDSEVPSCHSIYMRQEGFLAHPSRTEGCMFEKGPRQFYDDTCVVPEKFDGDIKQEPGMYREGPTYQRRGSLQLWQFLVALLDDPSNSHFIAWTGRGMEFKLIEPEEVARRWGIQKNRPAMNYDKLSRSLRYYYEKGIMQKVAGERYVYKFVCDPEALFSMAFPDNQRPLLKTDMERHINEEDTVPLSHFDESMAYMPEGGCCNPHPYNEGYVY
How it was run: as §1

[11] = molecular target: T6, ERF (Homo sapiens, UniProt P50548 1-548); conditions: protein: recombinant; tags: N-terminal GST; dsDNA, one strand shown
T6 sequence: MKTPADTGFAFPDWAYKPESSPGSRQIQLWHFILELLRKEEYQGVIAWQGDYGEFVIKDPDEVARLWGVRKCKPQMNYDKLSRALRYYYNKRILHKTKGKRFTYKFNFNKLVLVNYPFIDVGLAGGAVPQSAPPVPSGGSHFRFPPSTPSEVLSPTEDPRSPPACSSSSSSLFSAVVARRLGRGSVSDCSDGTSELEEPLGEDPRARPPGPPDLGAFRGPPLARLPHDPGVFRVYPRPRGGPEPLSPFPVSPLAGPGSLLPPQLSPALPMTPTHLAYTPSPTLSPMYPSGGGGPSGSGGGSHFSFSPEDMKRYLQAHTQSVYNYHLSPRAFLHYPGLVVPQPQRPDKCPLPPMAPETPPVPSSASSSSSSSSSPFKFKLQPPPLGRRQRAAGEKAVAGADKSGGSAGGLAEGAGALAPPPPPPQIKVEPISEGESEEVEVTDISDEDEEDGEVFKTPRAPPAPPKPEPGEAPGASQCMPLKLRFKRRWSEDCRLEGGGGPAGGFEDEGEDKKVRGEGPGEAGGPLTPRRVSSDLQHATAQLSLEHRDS
How it was run: as §1

[12] = molecular target: T7, ETV3L (Homo sapiens, UniProt Q6ZN32 1-361); conditions: protein: recombinant; tags: N-terminal GST; dsDNA, one strand shown
T7 sequence: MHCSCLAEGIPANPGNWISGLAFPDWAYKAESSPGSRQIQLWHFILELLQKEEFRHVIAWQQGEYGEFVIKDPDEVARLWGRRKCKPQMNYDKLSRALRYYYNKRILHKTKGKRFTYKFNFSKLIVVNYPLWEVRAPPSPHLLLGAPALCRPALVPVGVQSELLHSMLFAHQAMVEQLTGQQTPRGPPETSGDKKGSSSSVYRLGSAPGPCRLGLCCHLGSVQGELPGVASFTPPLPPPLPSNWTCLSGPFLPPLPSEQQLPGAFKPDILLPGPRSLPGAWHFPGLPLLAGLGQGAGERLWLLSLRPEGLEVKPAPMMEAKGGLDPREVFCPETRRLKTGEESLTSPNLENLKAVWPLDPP
How it was run: as §1

[13] = molecular target: T8, ETS2 (Homo sapiens, UniProt P15036 1-469); conditions: protein: recombinant; tags: N-terminal GST; dsDNA, one strand shown
T8 sequence: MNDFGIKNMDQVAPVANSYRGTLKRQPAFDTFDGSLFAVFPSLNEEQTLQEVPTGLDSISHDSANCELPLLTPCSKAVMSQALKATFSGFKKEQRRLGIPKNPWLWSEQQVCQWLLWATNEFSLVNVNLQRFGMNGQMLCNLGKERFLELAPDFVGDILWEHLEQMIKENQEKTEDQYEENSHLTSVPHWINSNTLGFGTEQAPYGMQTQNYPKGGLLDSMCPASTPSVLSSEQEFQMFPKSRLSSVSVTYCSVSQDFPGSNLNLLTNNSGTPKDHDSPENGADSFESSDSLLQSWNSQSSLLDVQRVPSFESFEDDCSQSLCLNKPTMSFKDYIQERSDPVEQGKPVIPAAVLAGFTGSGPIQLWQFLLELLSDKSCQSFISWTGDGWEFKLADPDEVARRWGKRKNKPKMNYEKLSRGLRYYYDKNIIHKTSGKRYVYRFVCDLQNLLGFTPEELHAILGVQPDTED
How it was run: as §1

[14] = molecular target: T9, SPDEF (Homo sapiens, UniProt O95238 1-335); conditions: protein: recombinant; tags: N-terminal GST; dsDNA, one strand shown
T9 sequence: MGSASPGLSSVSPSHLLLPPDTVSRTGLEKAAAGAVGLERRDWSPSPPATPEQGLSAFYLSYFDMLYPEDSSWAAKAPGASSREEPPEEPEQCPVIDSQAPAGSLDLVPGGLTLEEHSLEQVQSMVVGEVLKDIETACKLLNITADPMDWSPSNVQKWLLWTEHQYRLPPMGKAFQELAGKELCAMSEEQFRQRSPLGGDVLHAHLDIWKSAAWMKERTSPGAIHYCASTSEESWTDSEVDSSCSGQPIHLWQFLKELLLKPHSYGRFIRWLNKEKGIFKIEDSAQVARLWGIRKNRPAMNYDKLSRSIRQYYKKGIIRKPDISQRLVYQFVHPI
How it was run: as §1

[15] = molecular target: T10, ETV7 (Homo sapiens, UniProt Q9Y603 1-341); conditions: protein: recombinant; tags: N-terminal GST; dsDNA, one strand shown
T10 sequence: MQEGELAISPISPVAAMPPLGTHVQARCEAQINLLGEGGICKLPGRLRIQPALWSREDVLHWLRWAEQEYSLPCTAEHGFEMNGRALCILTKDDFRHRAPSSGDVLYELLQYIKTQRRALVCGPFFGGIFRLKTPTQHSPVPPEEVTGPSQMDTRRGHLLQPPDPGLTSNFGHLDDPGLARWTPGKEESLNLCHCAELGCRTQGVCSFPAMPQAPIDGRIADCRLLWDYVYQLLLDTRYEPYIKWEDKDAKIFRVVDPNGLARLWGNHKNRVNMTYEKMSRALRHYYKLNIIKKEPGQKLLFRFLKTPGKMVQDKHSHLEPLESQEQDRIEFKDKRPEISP
How it was run: as §1

[16] = molecular target: T11, ELF5 (Homo sapiens, UniProt Q9UKW6-2 1-255); conditions: protein: recombinant; tags: N-terminal GST; dsDNA, one strand shown
T11 sequence: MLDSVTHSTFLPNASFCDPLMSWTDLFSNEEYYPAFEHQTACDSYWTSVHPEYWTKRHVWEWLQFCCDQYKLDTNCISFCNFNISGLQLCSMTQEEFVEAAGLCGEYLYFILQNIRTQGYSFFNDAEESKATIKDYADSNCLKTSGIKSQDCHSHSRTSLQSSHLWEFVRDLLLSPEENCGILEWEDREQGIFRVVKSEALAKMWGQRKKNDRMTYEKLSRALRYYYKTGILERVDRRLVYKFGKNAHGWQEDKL
How it was run: as §1

[17] = molecular target: T12, ETV3 (Homo sapiens, UniProt P41162-2 1-143); conditions: protein: recombinant; tags: N-terminal GST; dsDNA, one strand shown
T12 sequence: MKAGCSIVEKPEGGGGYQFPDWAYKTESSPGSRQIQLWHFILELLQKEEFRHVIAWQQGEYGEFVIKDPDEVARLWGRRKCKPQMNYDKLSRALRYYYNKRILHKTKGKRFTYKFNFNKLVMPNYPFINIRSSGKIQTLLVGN
How it was run: as §1

[18] = molecular target: ETV6 (Homo sapiens, UniProt P41212 1-452); conditions: protein: recombinant; tags: N-terminal GST; dsDNA, one strand shown
Chain of ETV6 (P41212 whole entry): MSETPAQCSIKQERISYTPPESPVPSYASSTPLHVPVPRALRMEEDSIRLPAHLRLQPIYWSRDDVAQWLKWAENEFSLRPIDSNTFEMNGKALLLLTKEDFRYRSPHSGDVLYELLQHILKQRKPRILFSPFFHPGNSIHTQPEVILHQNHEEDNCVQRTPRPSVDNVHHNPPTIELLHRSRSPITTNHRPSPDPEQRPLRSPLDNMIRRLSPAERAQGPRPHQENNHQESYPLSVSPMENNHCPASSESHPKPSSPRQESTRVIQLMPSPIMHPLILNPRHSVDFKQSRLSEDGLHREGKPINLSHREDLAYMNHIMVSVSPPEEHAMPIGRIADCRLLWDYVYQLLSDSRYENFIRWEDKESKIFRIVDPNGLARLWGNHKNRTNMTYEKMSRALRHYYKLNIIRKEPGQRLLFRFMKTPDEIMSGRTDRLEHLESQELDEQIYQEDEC
How it was run: as §1

Question: Which binding signal [1] does the source give for CTACCT here?
Answer: 1.3 fold enrichment (6-mer frequency, TF over GST control)

Question: And the binding signal [2]?
Answer: 1.36 fold enrichment (6-mer frequency, TF over GST control)

Question: And the binding signal [3]?
Answer: 1.15 fold enrichment (6-mer frequency, TF over GST control)

Question: What about the binding signal [4] of the same sequence?
Answer: 1.38 fold enrichment (6-mer frequency, TF over GST control)

Question: And the binding signal [5]?
Answer: 1.46 fold enrichment (6-mer frequency, TF over GST control)

Question: What about the binding signal [6] of the same sequence?
Answer: 1.36 fold enrichment (6-mer frequency, TF over GST control)

Question: What about the binding signal [7] of the same sequence?
Answer: 1.54 fold enrichment (6-mer frequency, TF over GST control)

Question: And the binding signal [8]?
Answer: 1.18 fold enrichment (6-mer frequency, TF over GST control)

Question: What about the binding signal [9] of the same sequence?
Answer: 1.23 fold enrichment (6-mer frequency, TF over GST control)

Question: What about the binding signal [10] of the same sequence?
Answer: 1.54 fold enrichment (6-mer frequency, TF over GST control)

Question: And the binding signal [11]?
Answer: 1.74 fold enrichment (6-mer frequency, TF over GST control)

Question: And the binding signal [12]?
Answer: 1.53 fold enrichment (6-mer frequency, TF over GST control)

Question: And the binding signal [13]?
Answer: 1.45 fold enrichment (6-mer frequency, TF over GST control)

Question: What about the binding signal [14] of the same sequence?
Answer: 1.45 fold enrichment (6-mer frequency, TF over GST control)

Question: And the binding signal [15]?
Answer: 1.22 fold enrichment (6-mer frequency, TF over GST control)

Question: And the binding signal [16]?
Answer: 1.59 fold enrichment (6-mer frequency, TF over GST control)

Question: What about the binding signal [17] of the same sequence?
Answer: 1.44 fold enrichment (6-mer frequency, TF over GST control)

Question: What about the binding signal [18] of the same sequence?
Answer: 1.51 fold enrichment (6-mer frequency, TF over GST control)

From article PMC7862700, “An all-to-all approach to the identification of sequence-specific readers for epigenetic DNA modifications on cytosine”
